Measured values taken from the supplement of paper PMC6555819.

Each sequence was assayed on PPARg:RXRa IVT, anti-PPARg (NR concentration 270 nM, RXRa partner concentration 90 nM) (assay: PBM binding z-score (relative to random genomic background probes); higher = stronger binding; sequences stand for … in GC…GCGATTGACAGCGTAGAATGAAGG).
In short: (§1)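 Regression normalization was applied to scanned fluorescence from custom Agilent 4×180K protein-binding microarrays. Before scanning, arrays were incubated 1 h with ligand-free nuclear receptor dimers, and binding was detected with antibodies against each partner (one per run). Binding z-scores use the random background probes as reference.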

| Sequence | PBM binding z-score |
| --- | --- |
| AGTATGAGGTTATTAAGATCAGGGAATTGCGGTC | 1.51 |
| TCTTGTAGATCAACAGGAGGTTTAGAAAGATCGA | 0.449 |
| TCGAGTAGGTTAGTCGGGTCATTCAGCCAACATA | 3.67 |
| CCTCGGAGGAAAACAGGAGGTCAGAGCTGCCAGA | 0.00562 |
| CCTACTGGGCCATAGGTCATTGATTCCAATGCTC | 5.78 |
| CCTAGTTGGACAGGAGGTCACACACCGGATATGA | 2.64 |
| CATAGTTGGTCAGGAGGTCACACACCGGATATGA | 3.71 |
| CCTTACGGGTCACGAGGTAATAGCACGACGAGCG | 5.5 |
| TGGAGTAGGTTACCAATGGGGCATTCAGCTTTCT | 4.65 |
| GCGACTGGGGCAAAGCAGTTTACCATAAGGTTGG | 3.5 |
| CCTTACGGGTCACTGACAGGTTATAACATTTGGA | 3.86 |
| CTCGAAAGGGCGGTTGAGGTGAGTATACGGATAA | -0.15 |
| CTCGAAAGGTCGCTTGAGGTGAGTATACGGATAA | 1.84 |
| CCTACTGGGCCAAAAAGGTCGTTGATGCCGATAA | 2.91 |
| CCGACAGGGGCAAGGTTACCATAACGCACAGCCA | 0.0813 |
| CCTAGTTGGTCAGGAGGTCACCCACCGGATATGA | 3.28 |
| GCATATAGGTAATACAAGGTGTAAGTCCGATTGT | 2.41 |
| AACTCTAGGTAACAAGTTCAGTGAAAGAGAGGAC | 2.65 |
| CCTGCTAGGCCATGGTCAGCTAATCTACAGTATG | 0.103 |
| AGTCAAAGTTAATCTAGGTAACGTAAGATATGCT | 4.39 |

| Sequence | PBM binding z-score |
| --- | --- |
| CATACAGGGTCAGCTAGGTCAGAGTAGGGACGGC | 3.37 |
| CCTAGCAGGCCAATCTGGGTCAGTCAAGGCTTGA | 3.61 |
| ATATGTAGGTTAAGGGTCATTCATGTTGGTTCGC | 8.04 |
| TTACTAAGGTGAGCTGAGGTCGTTGATCCAACTC | 2.66 |
| CAAACTAGGTCAAGGTCAAAGCCGGTTTGTGCCA | 8.89 |
| CCTACTGGTCCAAAAAGGTCATTGATGCCGATAA | 1.54 |
| TCATATACGTAAAAGGTGAAAGTCGGTGTGGTAA | 1.71 |
| ACTAGCAGGCCAAGTTTGGGTTACTCAAACAAAG | 0.439 |
| ATCTCTGGGTAAAGTTCAGTGAAAGATCGATAGA | 2.87 |
| CCTGCTAGGTCAATTGTCAGCTAAAGCAGCTCGC | 3.14 |
| ACTATTAGTTGACTTAGGGCAACCTATACGACGC | 0.726 |
| CGAACTAGGTCTTCCAGGACAGTGAATACATTGA | 3.48 |
| CCTTGCGGGTCACTCCAGGTTATAGCATCGGAGT | 4.95 |
| CCGAGTAGGCTATGGGGCATTCAGGCAACGGTGA | 0.867 |
| CAGCCTAGGTCAGGGCCAGAATAGGAGGAACGTT | 1.55 |
| AGTAAAAGTTCATCTAGGTAACGTAAGATATGCT | 2.83 |
| CATAAAGGGTCAGCTAGGCCAGAGTAGGGACGGC | 2.9 |
| CGAACTAGGTCAAGGACACTGAATCTCCGCACGC | 8.2 |
| GTACCAAGGTGAATAGGTCGTTTATGAGTAGGCG | 2.43 |
| AGTCAAAGTTCAGGACGAGGTAACGCAAAGCACG | 1.75 |

The sequences below were run on PPARg DBDmut:RXRa IVT, anti-PPARg (DBD mutation: PPARg1 K132A/R137A, NR concentration 270 nM, RXRa partner concentration 90 nM) in the same assay as above.
In short: as §1

| Sequence | PBM binding z-score |
| --- | --- |
| AGTATGAGGTTATTAAGATCAGGGAATTGCGGTC | 1.49 |
| TCTTGTAGATCAACAGGAGGTTTAGAAAGATCGA | 0.726 |
| TCGAGTAGGTTAGTCGGGTCATTCAGCCAACATA | -0.174 |
| CCTCGGAGGAAAACAGGAGGTCAGAGCTGCCAGA | -1.65 |
| CCTACTGGGCCATAGGTCATTGATTCCAATGCTC | -0.202 |
| CCTAGTTGGACAGGAGGTCACACACCGGATATGA | 0.73 |
| CATAGTTGGTCAGGAGGTCACACACCGGATATGA | 1.32 |
| CCTTACGGGTCACGAGGTAATAGCACGACGAGCG | 3.05 |
| TGGAGTAGGTTACCAATGGGGCATTCAGCTTTCT | 0.93 |
| GCGACTGGGGCAAAGCAGTTTACCATAAGGTTGG | 0.0777 |
| CCTTACGGGTCACTGACAGGTTATAACATTTGGA | 0.537 |
| CTCGAAAGGGCGGTTGAGGTGAGTATACGGATAA | 0.116 |
| CTCGAAAGGTCGCTTGAGGTGAGTATACGGATAA | -0.0758 |
| CCTACTGGGCCAAAAAGGTCGTTGATGCCGATAA | -0.0977 |
| CCGACAGGGGCAAGGTTACCATAACGCACAGCCA | -0.56 |
| CCTAGTTGGTCAGGAGGTCACCCACCGGATATGA | -0.921 |
| GCATATAGGTAATACAAGGTGTAAGTCCGATTGT | 0.78 |
| AACTCTAGGTAACAAGTTCAGTGAAAGAGAGGAC | 0.517 |
| CCTGCTAGGCCATGGTCAGCTAATCTACAGTATG | -0.241 |
| AGTCAAAGTTAATCTAGGTAACGTAAGATATGCT | 1.49 |

| Sequence | PBM binding z-score |
| --- | --- |
| CATACAGGGTCAGCTAGGTCAGAGTAGGGACGGC | 1.35 |
| CCTAGCAGGCCAATCTGGGTCAGTCAAGGCTTGA | -0.788 |
| ATATGTAGGTTAAGGGTCATTCATGTTGGTTCGC | 2.47 |
| TTACTAAGGTGAGCTGAGGTCGTTGATCCAACTC | 0.501 |
| CAAACTAGGTCAAGGTCAAAGCCGGTTTGTGCCA | 2.59 |
| CCTACTGGTCCAAAAAGGTCATTGATGCCGATAA | 0.257 |
| TCATATACGTAAAAGGTGAAAGTCGGTGTGGTAA | 2.06 |
| ACTAGCAGGCCAAGTTTGGGTTACTCAAACAAAG | -1.56 |
| ATCTCTGGGTAAAGTTCAGTGAAAGATCGATAGA | 0.904 |
| CCTGCTAGGTCAATTGTCAGCTAAAGCAGCTCGC | -0.356 |
| ACTATTAGTTGACTTAGGGCAACCTATACGACGC | 1.42 |
| CGAACTAGGTCTTCCAGGACAGTGAATACATTGA | 0.439 |
| CCTTGCGGGTCACTCCAGGTTATAGCATCGGAGT | 0.399 |
| CCGAGTAGGCTATGGGGCATTCAGGCAACGGTGA | -0.695 |
| CAGCCTAGGTCAGGGCCAGAATAGGAGGAACGTT | -0.6 |
| AGTAAAAGTTCATCTAGGTAACGTAAGATATGCT | 1.21 |
| CATAAAGGGTCAGCTAGGCCAGAGTAGGGACGGC | 0.703 |
| CGAACTAGGTCAAGGACACTGAATCTCCGCACGC | 2.38 |
| GTACCAAGGTGAATAGGTCGTTTATGAGTAGGCG | 0.986 |
| AGTCAAAGTTCAGGACGAGGTAACGCAAAGCACG | 0.41 |
